Here are results for 58 molecules from PubChem BioAssay AID1950 (The Scripps Research Institute Molecular Screening Center, 2009).

Each structure is given as a SMILES string. The whole screen tested about 300,000 compounds, of which about 1,000 (0.33%) were called active. This is one part of a sample in which actives are shown more often than they occur. Unmarked numbers belong to inactive results. No stated cut-off is given here; in the data, active means inhibition above about 28%; inactive means the rest.

The test system of this test is EBNA-1 (Epstein-Barr virus nuclear antigen 1), Human herpesvirus 4. The test is described as follows: blockers of EBV EBNA-1 binding to DNA – biochemical, fluorescence polarization, primary screen (AID 1950). The following applies: EBNA-1 DNA binding, at 14.8 µM, active compounds read high.
On to `COc1ccc(CCNC(=S)N2CCN(S(=O)(=O)c3ccc(Cl)cc3)CC2)cc1`, for which the inhibition is 7.36%.
For `Cc1nc2ccc(S(=O)(=O)N(C)CC(=O)NC(C)c3ccccc3)cc2s1` (stereo not drawn) the value was -7.08%.
For `O=C(CCS(=O)(=O)c1ccccc1)NC1CCCC1` the value was -3.67%; for `CCOC(=O)c1ccc[n+](CC(=O)Nc2ccccc2OC(F)F)c1`, -2.1%.
`CC(=O)n1cc([C@@H]2C=C(C(=O)N3CCN(Cc4ccc5c(c4)OCO5)CC3)O[C@H](OCc3ccc(CO)cc3)C2)c2ccccc21`: the inhibition was -9.33%.
On to `CC1=NN(C(N)=S)C(=O)C1N=Nc1cc(Cl)ccc1Cl` (stereo not drawn), for which the inhibition is -8.59%.
For the molecule `CC1=NCCN1S(=O)(=O)c1cccc([N+](=O)[O-])c1`, the inhibition is -6.19%.
For `CCCn1c(N)c(C(=O)CSc2nc3ccccc3c(=O)n2-c2ccc(OC)cc2)c(=O)[nH]c1=O`, the inhibition is 5.25%.
For the molecule `COc1ccc(-c2nonc2NC(=O)c2oc3ccc(F)cc3c2C)cc1OC`, the inhibition was 34.8% (active).
The result for `Cc1cccc(N2Cc3ccccc3C2=NC(=O)c2ccc(Cl)nc2)c1` reads 17.6%.
In the case of `CCCCNC(=O)CSc1nc2ccc(NC(=O)CSc3nnc(N)s3)cc2s1`, the inhibition was 6.23%.
The result for `CCc1ccc(C(=O)NN=C2CCCCCC2)s1` reads 4.85%; that for `O=C(CN1CCSCC1)N/N=C/c1ccc(F)cc1`, 10.8%.
The result for `Cn1c(-c2ccc(F)cc2)cnc1SCC(=O)NCc1ccco1` reads 3.48%.
For the molecule `COc1ccc(S(=O)(=O)N2CCCCCC2)cc1C(=O)OCC(=O)Nc1cc(C)on1`, the inhibition is -10.6%.
For `Cc1ccc(O)c(-c2cc(C(=O)Nc3c(C)n(C)n(-c4ccccc4)c3=O)[nH]n2)c1` the value was 8.89%; for `NC(=O)C(Cc1ccccc1)NC(=O)C12CC3CC(CC(C3)C1)C2` (stereo not drawn), 3.55%.
The result for `O=C(CCCn1c(SCC(=O)c2ccc(F)cc2)nc2ccccc2c1=O)NCc1ccco1` reads 37.8% (active); that for `COc1ccc(C(=O)OCC(=O)c2ccc(Cl)s2)c(OC)c1OC`, -6.57%.
Regarding `CC(C)Nc1nc(N(c2ccccc2)c2ccccc2)nc(-n2ccnc2)n1`, the inhibition was 1.21%.
Take `CC(=O)c1cc(-c2ccccc2)[nH]c1N1CCCC1`: the inhibition was -8.66%.
For `CCOC(=O)C1=C(C)Nc2nc3ccccc3n2C1c1cccs1` (stereo not drawn) the value was 3.55%; for `Cc1ccc(S(=O)(=O)N(CC(O)CN2C(=O)NC(C)(C)C2=O)c2cccc([N+](=O)[O-])c2)cc1` (stereo not drawn), -8.62%; for `CC(=O)c1ccc(NC(=O)C2CC(=O)Nc3nc4ccccc4n32)cc1` (stereo not drawn), -7.52%.
For `O=C(NNC(=O)c1cc2c(s1)CCCC2)c1ccccc1` the value was 6.96%.
`CCc1nccn1S(=O)(=O)c1cccc([N+](=O)[O-])c1`: the inhibition is 31.4% (active).
For `COc1ccc(N(C)C(=O)C2CCN(S(=O)(=O)c3cccc4nsnc34)CC2)cc1`, the inhibition is -5.5%.
Regarding `COc1cc(OC)c(C(=O)NCc2ccc3c(c2)OCO3)cc1OC`, the inhibition is -7.83%.
For the molecule `Nc1ccc(S(=O)(=O)Nc2nccc(/C=C/c3ccc(Br)s3)n2)cc1`, the inhibition is 40.2% (active).
Regarding `CN1CCC(=NNC(=O)CN(c2cccc(Cl)c2)S(C)(=O)=O)CC1`, the inhibition was -1.28%.
With `COc1ccc(C)cc1NC(=O)NCc1ccccn1`, the inhibition is 110% (active).
In the case of `COc1ccc([N+](=O)[O-])cc1NCC(=O)c1ccc(C)cc1`, the inhibition was 5.63%.
`COc1ccc(CCNC(=O)C2CCCN(S(=O)(=O)c3ccc(OC)cc3)C2)cc1` (stereo not drawn): the inhibition is 5.18%.
The result for `CCCCNC(=O)C1(O)c2ccccc2NC(=O)N1c1ccc(Cl)cc1` (stereo not drawn) reads -19.8%; that for `CCOc1cc(C2C(C(=O)OC)=CN(C3CCCC3)C=C2C(=O)OC)cc(Br)c1O`, 11.7%; that for `COc1ccccc1C(=O)COC(=O)CNS(=O)(=O)c1ccc(NC(C)=O)cc1`, 0.54%.
For `COc1ccc(CN2C(=O)CC(Cc3ccc(C)cc3)C2=O)cc1OC` (stereo not drawn) the value was 9.56%; for `Cc1ccc(CNC(=O)c2cccnc2Cl)cc1`, -0.4%.
The result for `CCOc1cccc(NC(=O)Cn2nc(-c3ccc4c(c3)OCCO4)ccc2=O)c1` reads 35% (active).
With `COc1cc(Nc2nc3ccc(Cl)cc3n3cnnc23)cc(OC)c1OC`, the inhibition was 2.08%.
For `O=[N+]([O-])c1cccc(S(=O)(=O)N2CCCCCC2)c1` the value was 1.71%.
On to `CC(Sc1nc2c([nH]c3ccccc32)c(=O)n1C)c1ccccc1` (stereo not drawn), for which the inhibition was 13.4%.
As for `Cc1cccc(NC(=O)Cn2c(=O)n(Cc3ccccc3)c(=O)c3c(C)c(C)sc32)c1`, the inhibition is 79.6% (active).
For `CC1CCCN(S(=O)(=O)c2ccc(-c3ccc(=O)[nH]n3)o2)C1` (stereo not drawn) the value was -20.5%; for `COc1cc(NS(=O)(=O)c2ccc(N=Cc3c(C)[nH]n(-c4ccccc4)c3=O)cc2)nc(OC)n1`, 14.1%.
For `COc1ccc2[nH]c3nc(SCC(=O)NC4CC4)nnc3c2c1` the value was -0.29%.
The result for `O=C(C1CCC1)N1CCc2cc(S(=O)(=O)NCc3cccnc3)ccc21` reads 8.39%; that for `COC(=O)CSc1nc(C)c2ccc(OC)cc2n1`, 78.5% (active).
Take `CCCCNC(=O)c1onc(CSc2cccc(OC)c2)c1C(=O)O`: the inhibition is 8.58%.
`CN(C)S(=O)(=O)c1cccc(-c2nn(-c3ccccc3)cc2/C=C2\SC(=S)N(CC(=O)O)C2=O)c1`: the inhibition is 1.09%.
As to `Cc1ccc(-c2nc(SCC(=O)Nc3ccccc3OC(F)F)c3c(C)c(C(=O)O)sc3n2)cc1`, the inhibition was 29.7% (active).
On to `CC(=O)NNC(=O)c1csc(Cc2c(Cl)sc3ccc(Cl)cc23)n1`, for which the inhibition was -5.11%.
For `Cc1ccc(O)c(-c2cc(C(=O)NCc3ccccc3)[nH]n2)c1` the value was 30.8% (active).
Consider `CC/C(O)=C1\C(=O)CC(C)(C)CC1=NCCc1nc2ccccc2[nH]1`, for which the inhibition is 0.38%.
Turning to `CCC(=O)c1ccc(OC(=O)/C=C/c2cc(OC)c(OC)c(OC)c2)cc1`, the inhibition is 6.75%.
As to `COC(=O)c1sc(NC(=O)c2ccc(OC)cc2OC)nc1C`, the inhibition was 5.25%.
For `Cn1c(=O)[nH]c(=O)c2c1[nH]c(=S)n2Cc1ccccc1` the value was 9.15%; for `COc1ccc(C(=O)N[C@H](C(=O)NCc2ccccc2)C(C)C)cc1`, 5.98%.
